Reference: PubChem BioAssay (NCATS)
Values without a mark were called inactive. Results filed as inconclusive are left out. Calls of active or inactive are those of the source. Calls follow the shape of the dose curve; as a rule, active = well fitted inhibition curve with a large enough effect; inconclusive = small, poorly fitted or top-dose-only effect; inactive = flat fitted curve, though single readings scatter.

The molecules below were run against Phospholipid hydroperoxide glutathione peroxidase GPX4 (Homo sapiens) (UniProt P36969) (assay: Primary qHTS Assay for Inhibitors of Recombinant Selenoprotein Glutathione Peroxidase 4 (GPX4) (AID 1845192; also: nearly all actives have a fitted effect of over 65% in size; as to activity change, negative = inhibition: % is scaled to controls: 0 for no effect and ±100 for the full control effect)). Settings: recombinant GPX4, GR-coupled NADPH fluorescence, 15 min; series mostly up to 50 µM; activity change, negative = inhibition: at the top concentration.
Chain of Phospholipid hydroperoxide glutathione peroxidase GPX4 (Homo sapiens) (P36969 whole entry, looked up): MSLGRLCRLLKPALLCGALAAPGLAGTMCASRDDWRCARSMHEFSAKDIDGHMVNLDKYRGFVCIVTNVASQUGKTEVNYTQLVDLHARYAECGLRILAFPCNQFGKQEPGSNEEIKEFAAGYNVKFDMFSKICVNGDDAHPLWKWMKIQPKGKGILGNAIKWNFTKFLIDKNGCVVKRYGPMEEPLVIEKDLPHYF
Procedure, shortened: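 NADPH consumption, followed by fluorescence at 340/450 nm between 0 and 15 min, reports GPX4 activity via coupled glutathione reductase (100 nM). Enzyme 200 nM was pre-exposed to compound 30 min; 0.5 mM cumene hydroperoxide and 1 mM GSH served as substrates.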

Structure (SMILES)	activity change, negative = inhibition	outcome
COc1ccc(C(O[C@@H]2O[C@H](CO)[C@@H](O)[C@H](O)[C@H]2O)C(CO)Oc2ccc(/C=C/CO)cc2OC)cc1O (some centres not stated)	-2.89% [at 27.8 µM]	–
CO[C@@H](Cc1ccc(OCCc2nc(-c3ccccc3)oc2C)c2ccsc12)C(=O)O	-5.66%	–
CC(=O)c1c(C)cc(O)cc1O[C@@H]1O[C@H](CO)[C@@H](O)[C@H](O)[C@H]1O	–	inactive [at 27.8 µM]
CC1[C@@H](O)[C@@H](O)C2[C@]3(C)C(C[C@H]4OC(=O)[C@H](O)[C@]1(O)[C@@]24C)C(C)(O)C[C@H](O)[C@H]3O (some centres not stated)	–	inactive [at 27.8 µM]
COc1ccc2c(c1)OC[C@]1(O)c3cc4c(cc3O[C@H]21)OCO4	-12.4% [at 27.8 µM]	–
COC(=O)C1=CO[C@@H](O[C@@H]2O[C@H](CO)[C@@H](O)[C@H](O)[C@H]2O)[C@@H]2[C@@H](C(=O)OC)[C@@H](O)C(O)[C@H]12 (some centres not stated)	-4.33% [at 27.8 µM]	–
CC(=O)O[C@H]1[C@H](Oc2ccccc2COC(=O)C2(O)C=CCCC2=O)O[C@H](CO)[C@@H](O)[C@@H]1O (some centres not stated)	–	inactive [at 27.8 µM]
CCOc1ccc(C(Nc2ccccn2)c2ccc3ccc(C)nc3c2O)cc1C (configuration not stated)	-7.6%	–
COc1ccc(C2=CC(=O)OC2Cc2ccc(O)cc2)c(O)c1 (configuration not stated)	–	inactive [at 27.8 µM]

What follows are molecules tested against Luciferin 4-monooxygenase (Photinus pyralis) (UniProt P08659) (assay: Primary firefly luciferase (FLuc) qHTS assay for identification of artifact compounds. (AID 1845220; also: nearly all actives have a fitted effect of over 60% in size;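 as to activity change, negative = inhibition: plate controls were DMSO vehicle for no effect and no enzyme for full effect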)). Settings: purified firefly luciferase, luminescence, 5 min; series mostly up to 54.1 µM; activity change, negative = inhibition: at the top concentration.
Procedure, shortened: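 Compounds sat 15 min at room temperature with 10 uM luciferin and 10 uM ATP (pH 7.6 Tris acetate). Firefly luciferase (10 nM final) was then added, and luminescence was read 5 min later. Data normalized to no-enzyme and DMSO controls were Hill-fitted.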

Structure (SMILES)	activity change, negative = inhibition	outcome
CN(NC(=O)CC(=O)NN(C)C(=S)c1ccccc1)C(=S)c1ccccc1	-1.83%	–
CC(=O)N(O)CCCCCN1C(=O)CCC1=O	-4.63%	–
CCOC(=O)c1c(C)nn(-c2cccc([N+](=O)[O-])c2)c1C	–	inactive
CC(/C=C/C1(O)C2(C)COC1(C)CC(=O)C2)O[C@@H]1O[C@H](CO)[C@@H](O)[C@H](O)[C@H]1O (some centres not stated)	3.4% [at 25.7 µM]	–
O=C(/C=C/c1ccc(O)cc1)O[C@H]1[C@@H]2C=CO[C@@H](O[C@@H]3O[C@H](CO)[C@@H](O)[C@H](O)[C@H]3O)[C@@H]2[C@@]2(CO)O[C@@H]12	–	inactive [at 25.7 µM]
CC(C#N)C(C)O[C@@H]1O[C@H](CO)[C@@H](O)[C@H](O)[C@H]1O (some centres not stated)	–	inactive
CC1(C)CCC[C@@]2(C)[C@H]1[C@H](O)C=C1COC(=O)[C@@]12O	4.19%	–
CNC(=O)c1ccc(Nc2ncc(C(F)(F)F)c(NCc3nccnc3N(C)S(C)(=O)=O)n2)cc1	1.83%	–
COc1cc(COC2OC(CO)C(O)C(O)C2O)cc(OC)c1O (configuration not stated)	–	inactive
C[C@H]1[C@H](C)CC[C@]2(C(=O)O[C@@H]3O[C@H](CO)[C@@H](O)[C@H](O)[C@H]3O)CC[C@]3(C(=O)O)C(=CCC4[C@@]5(C)CC[C@H](O[C@@H]6O[C@H](CO)[C@@H](O)[C@H](O)[C@H]6O)C(C)(C)C5CC[C@]43C)[C@H]12 (some centres not stated)	–	inactive [at 11.6 µM]
COC(=O)C12C(=O)C(C)=C(O)C1(C)C(C)=CC1C34CCC(OC3=O)C(C)(C)C4CCC12C (configuration not stated)	–	inactive [at 25.7 µM]
O=c1c2ccccc2nc2n1CCC2O (configuration not stated)	0.289% [at 86.2 µM]	–
CC(=O)NC(CCC(=O)O)C(=O)NCCc1ccc(O)cc1 (configuration not stated)	1.21%	–
C=C(C)[C@@H]1CC[C@](C)(O)[C@@H](OC(=O)c2ccccc2)C1	2.99%	–
CC(=O)N1CCN(NC(=O)c2ccc(F)cc2)CC1	–	inactive
COC(=O)CC1(O)C(=O)Nc2ccccc21 (configuration not stated)	0.552%	–
CCCn1cnc2c(NCc3ccccc3)nc(N[C@H](CC)CO)nc21	–	inactive
COc1cc2c(cc1O)C1(Cc3ccc4c(c3C1=O)OCO4)N(C)CC2 (configuration not stated)	-5.14%	–
C=C1CCC2[C@@](C)(C=O)CCC[C@]2(C)[C@H]1CC/C(C)=C/CO (some centres not stated)	2.4%	–

Structure (SMILES)	activity change, negative = inhibition	outcome
C/C=C(\C)C(=O)OC[C@H]1O[C@H](O[C@H]2O[C@H](CO)[C@@H](OC(=O)/C(C)=C/C)[C@H](O)[C@H]2O[C@@H]2O[C@H](CO)[C@@H](O)[C@H](O)[C@H]2O)[C@H](O[C@@H]2O[C@H](CO)[C@@H](O)[C@H](O)[C@H]2O)[C@@H](O)[C@@H]1O	1.93% [at 11.6 µM]	–
C/C=C(\C)C(=O)O[C@@H]1CC2[C@@H](CC=C3C[C@@H](O[C@H]4C[C@H](OC)[C@H](O[C@H]5C[C@H](OC)[C@H](O[C@H]6C[C@H](OC)[C@H](O[C@H]7C[C@@H](OC)[C@H](O[C@@H]8O[C@H](CO)[C@@H](O)[C@H](O)[C@H]8O)[C@@H](C)O7)[C@@H](C)O6)[C@@H](C)O5)[C@@H](C)O4)CC[C@@]32C)[C@@]2(O)CC[C@H](C(C)=O)[C@@]12C (some centres not stated)	2.2% [at 11.6 µM]	–
CC1CCC2C(C(=O)O)=CC3CC(C)(C)CC132 (configuration not stated)	3.47%	–
COc1ccc(/C=C/C(=O)O[C@@H]2[C@@H](O)[C@H](C)O[C@@H](OC3C4C=COC(O[C@@H]5O[C@H](CO)[C@@H](O)[C@H](O)[C@H]5O)C4C4(CO)OC34)[C@@H]2O)cc1OC (some centres not stated)	0.407% [at 25.7 µM]	–
CCC(C)C(=O)O[C@@H]1[C@@H](O)[C@@H](O[C@H]2O[C@H](CO)[C@@H](O)[C@H](O)[C@H]2O)O[C@H](CO)[C@H]1O (some centres not stated)	0.553% [at 25.7 µM]	–
C=C1C(=O)OC2CC(C)=C(C(C)CCCO[C@@H]3O[C@H](CO)[C@@H](O)[C@H](O)[C@H]3O)C(O)C12 (some centres not stated)	0.288% [at 25.7 µM]	–
CCC(C)(O)C(O)C(=O)OCc1ccc(O[C@@H]2O[C@H](CO)[C@@H](O)[C@H](O)[C@H]2O)cc1 (some centres not stated)	–	inactive [at 25.7 µM]
C/C=C(\C)C(=O)O[C@@H](C)[C@H]1CC[C@]2(O)C3CCC4C[C@@H](OC5CC(OC)C(OC6CC(OC)C(OC7CC(OC)C(OC8OC(C)C(OC9OC(CO)C(O)C(O)C9O)C(OC)C8O)C(C)O7)C(C)O6)C(C)O5)CC[C@]4(C)C3[C@H](O)[C@@H](O)[C@]12C (some centres not stated)	–	inactive [at 11.6 µM]
CC1CCC(=O)CC(O)C(O)CC(=O)O1 (configuration not stated)	4.7%	–
CC1=C(C)C(=O)OC(C(C)(O)C2CCC3C4CC=C5CC(OC6OC(COC7OC(CO)C(O)C(O)C7O)C(O)C(O)C6O)CC(O)C5(C)C4CCC32C)C1 (configuration not stated)	-0.0602% [at 25.7 µM]	–
COc1ccc(C(O[C@@H]2O[C@H](CO)[C@@H](O)[C@H](O)[C@H]2O)C(CO)Oc2ccc(/C=C/CO)cc2OC)cc1O (some centres not stated)	–	inactive [at 25.7 µM]
CO[C@@H](Cc1ccc(OCCc2nc(-c3ccccc3)oc2C)c2ccsc12)C(=O)O	-5.31%	–
CC(=O)c1c(C)cc(O)cc1O[C@@H]1O[C@H](CO)[C@@H](O)[C@H](O)[C@H]1O	–	inactive
CC1[C@@H](O)[C@@H](O)C2[C@]3(C)C(C[C@H]4OC(=O)[C@H](O)[C@]1(O)[C@@]24C)C(C)(O)C[C@H](O)[C@H]3O (some centres not stated)	–	inactive [at 25.7 µM]
COc1ccc2c(c1)OC[C@]1(O)c3cc4c(cc3O[C@H]21)OCO4	-22.5%	–
COC(=O)C1=CO[C@@H](O[C@@H]2O[C@H](CO)[C@@H](O)[C@H](O)[C@H]2O)[C@@H]2[C@@H](C(=O)OC)[C@@H](O)C(O)[C@H]12 (some centres not stated)	2.98% [at 25.7 µM]	–
CC(=O)O[C@H]1[C@H](Oc2ccccc2COC(=O)C2(O)C=CCCC2=O)O[C@H](CO)[C@@H](O)[C@@H]1O (some centres not stated)	-1.12% [at 25.7 µM]	–
CCOc1ccc(C(Nc2ccccn2)c2ccc3ccc(C)nc3c2O)cc1C (configuration not stated)	–	inactive
COc1ccc(C2=CC(=O)OC2Cc2ccc(O)cc2)c(O)c1 (configuration not stated)	-2.47%	–
